Reference: PubChem BioAssay (NCI)
About 83,000 compounds went through this panel and 20% of them were active in at least one assay; those are over-represented in the sample as a whole.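 Note: values are percent growth. 100 is the growth of untreated cells, values between 100 and 0 indicate rising inhibition; between -100 and 0 indicates cell death.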 Values without a mark were called inactive. The source made the active and inactive calls. Rule for the calls: active = growth percent below 10; inactive = the rest.

tested on: HL-60(TB) leukemia; assay: NCI-60 one-dose screen, 48 h (100 = growth as untreated, 0 = no growth, -100 = all killed); settings: 10 µM unless noted

| SMILES | growth |
| --- | --- |
| N#Cc1nc(-c2ccccc2)oc1S(=O)(=O)N1CCCCC1 | 10.5% |
| COc1ccc(C(=O)/C=C/c2ccc(OCc3ccc(C)cc3)c(OC)c2)cc1OC | 40.7% |
| N#CC1=C2NCCCNc3oc(nc3C#N)Cc3ccccc3CC(=N1)O2 | 62.9% |
| COc1ccc(Cn2cc3c(c2-c2ccccc2)CCCc2cnoc2-3)cc1[N+](=O)[O-] | 27% |
| CS(=O)(=O)c1nccc(-c2c(-c3ccc(F)c(OCCc4ccc(F)cc4)c3)nc3sccn23)n1 | -12.1% (active) |
| N#Cc1c(-c2ccc(F)cc2)nc2c(C#N)c(Nc3ccccc3)nn2c1N | 104% |
| O=C(CSc1nnc(-c2cccs2)n1-c1ccccc1)Nc1ccc(F)cc1 | 69.5% |
| CCOc1ccc(NC2=C(Cl)C(=O)c3nc(C)ccc3C2=O)cc1 | -46.4% (active) |
| O=C1CSC(=O)N1Cc1cc2ccccc2nc1Cl | 101% |
| CCCC(=O)NC(c1ccc2c(c1)OC(F)(F)O2)c1cc(C)c2cccnc2c1O (stereo not given) | -4.8% (active) |
| CN(C)CCN(C)c1ccc2ncc(C#Cc3cncc(C(=O)Nc4ccc(CN5CCN(C)CC5)c(C(F)(F)F)c4)c3)n2n1 | 36.5% |
| COc1ccc(-c2cnc(NC(=O)CCCCCCNC(=O)C(O)(O)C(F)(F)F)s2)cc1 | 10.5% |
| NS(=O)(=O)c1nnc(/N=C/c2c(O)[nH]c3ccccc23)s1 | 123% |
| COc1cc2nc(Cl)nc(Nc3cccc(C4=Nc5c(N)nc(N)nc5NC(c5ccccc5)C4)c3)c2cc1OC (stereo not given) | 66.4% |
| CCCCCCOC(=O)c1cc(-c2ccc(F)cc2)nc2ccccc12 | 77.8% |
| CC(=O)N(O)CCCCCNC(=O)CCC(=O)N(O)CCCCCNC(=O)CCC(=O)N(O)CCCCCN(CCCCCCCCCC[P+](c1ccccc1)(c1ccccc1)c1ccccc1)CCCCCCCCCC[P+](c1ccccc1)(c1ccccc1)c1ccccc1 | -25.7% (active) |
| COC(=O)c1cccc(NC2=C(Cl)C(=O)c3nc(C)ccc3C2=O)c1 | 24.3% |
| C=CCn1c(SCC(=O)c2ccc(Br)cc2)nnc1-c1c[nH]c2ccccc12 | 92.3% |
| Cc1cc2nc3c4cc(C#N)ccc4n(CCN(C)C)c3nc2cc1C | -35.7% (active) |
| COc1ccc([C@H]2C(=O)N(c3cc(OC)c(OC)c(OC)c3)[C@@H]2c2ccc(OC)c(O)c2)cc1 | -21.2% (active) |

| SMILES | growth |
| --- | --- |
| C#CCNC1CCC(c2csc(C#C)n2)=C1C (stereo not given) | 90.6% |
| CC1=C(C)C(=O)C(Nc2cccc(C(=O)OC(C)(C)C)c2)=C(Cl)C1=O | 68% |
| C/C(=N\NC(=O)CSc1nc2sc3c(c2c(=O)n1-c1ccccc1)CCC(C)C3)c1ccc(Cl)cc1 (stereo not given) | 3.75% (active) |
| COc1cc(/C=C/C(=O)c2ccc(Cl)cc2)ccc1Oc1nc(NCCO)nc(N2CCOCC2)n1 | 93.7% |
| CN1CCN(c2ccc(Nc3nc(NCCCNS(=O)(=O)c4cccc(F)c4)c4sccc4n3)cc2)CC1 | -48.7% (active) |
| COc1cc(/C=C/C(=O)c2ccc(N3CCN(C)CC3)cc2)ccc1F | 50% |
| CCOC(=O)C(=O)/C(=C\c1ccc(Cl)cc1)C(=O)N1C(=S)NC(=O)C1CC(C)C (stereo not given) | 111% |
| O=C(O)CCCCCN1C(=O)/C(=C/c2ccc(O)c(O)c2)SC1=S | 101% |
| COc1cccc2c1C=CC1(O2)Oc2cccc(OC)c2C=C1C (stereo not given) | 0.839% (active) |
| Cc1ccc(-c2cc3nc(C(Cl)Cl)nc(-c4ccccc4)n3n2)cc1 | 55.1% |
| CCOC(=O)C1=C(C)NC(C)=C(C(=O)OC(C)C)C1c1cccc(C#N)c1 (stereo not given) | 93.1% |
| IP(CCCSc1n(Cc2ccc3ccccc3c2)c(-c2ccccc2)c(-c2ccccc2)[n+]1Cc1ccc2ccccc2c1)(c1ccccc1)(c1ccccc1)c1ccccc1 | -29.1% (active) |
| N=C1CC(=O)NN1C(=O)CSc1nc2sc3c(c2c(=O)n1-c1ccc(Cl)cc1)CCCC3 | 108% |
| CC(=O)OC[C@]12CC[C@@H](C(=O)/C=C/c3cccnc3)[C@@H]1[C@H]1CC[C@@H]3[C@@]4(C)CC[C@H](OC(C)=O)C(C)(C)[C@@H]4CC[C@@]3(C)[C@]1(C)CC2 | -15.1% (active) |
| Clc1ccc2c(NCCCN3CCOCC3)c3oc4ccc(Cl)cc4c3nc2c1 | 67.7% |
| Oc1ccc(CSc2nnc(-c3ccccc3)n2-c2ccccc2)c2cccnc12 | 7.9% (active) |
| CCN(CC)Cc1c(-c2cccc(OC(F)(F)F)c2)[nH]c2ccc(N3CCCC3)cc2c1=O | 72.9% |
| N#Cc1c(-c2cccs2)cc(-c2cnccn2)nc1SCC(=O)N/N=C/c1ccncc1 | 118% |
| NS(=O)(=O)c1cccc(Nc2nc(SCC(=O)c3ccc(Br)cc3)nc3ccccc23)c1 | 79.1% |
| Cc1ccc(C)c(NC2=C(Cl)C(=O)c3nc(C)ccc3C2=O)c1 | -25.8% (active) |
